From PubChem BioAssay AID1159580 (chemical genetic matrix, 2015)
“And” between values parts separate entries of the source, which are not always exact repeats. Identical values can stand only once. The whole screen tested about 5,500 compounds, of which about 2,000 (36%) were called active. Roughly 18% stayed inconclusive and do not appear here. Cut-off read from the data, not from the text of the source: active = normalized growth mostly below about 0.91 (no sharp cut-off); inconclusive = no clear call, values can overlap the other calls; inactive = mostly above about 0.92. The list shows a part of the results.

Assay: chemical genetic growth profiling, strain panel (AID 1159580);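 note: tested at 20 µM; growth read once vehicle control cultures reached saturation at 30 °C; 1 = growth at the plate median or of vehicle wells; lower values mean less growth of the strain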
Settings: S. cerevisiae deletion strains, growth OD

Measured: normalized growth

CC(C)c1c(O)c(-c2cc3c(c(C(C)C)c2O)CCC2C(C)(C)CCC[C@]32C)cc2c1CCC1C(C)(C)CCC[C@]21C (stereo partly specified)
inactive: locus YAL013W, strain DEP1, active compounds read low 1.01 | locus YAL021C, strain ccr4, active compounds read low 0.987 | locus YAL026C, strain drs2, active compounds read low 0.988 | locus YAL030W, strain snc1, active compounds read low 0.996 | locus YBL061C, strain skt5, active compounds read low 0.991 | locus YBR009C, strain hhf1, active compounds read low 1.02 | locus YBR021W, strain FUR4, active compounds read low 1.03 | locus YBR023C, strain chs3, active compounds read low 0.992 | locus YBR171W, strain sec66, active compounds read low 0.976 | locus YBR229C, strain ROT2, active compounds read low 1.02 | locus YBR231C, strain swc5, active compounds read low 0.99 | locus YBR279W, strain paf1, active compounds read low 0.99 | locus YCL011C, strain gbp2, active compounds read low 0.983 | locus YCL016C, strain dcc1, active compounds read low 0.976 | locus YCL029C, strain bik1, active compounds read low 1.02 | locus YCL061C, strain MRC1, active compounds read low 0.982 | locus YCL069W, strain vba3, active compounds read low 0.998 | locus YCR088W, strain abp1, active compounds read low 1 | locus YDL005C, strain med2, active compounds read low 0.964 | locus YDL035C, strain GPR1, active compounds read low 1.02 | locus YDL040C, strain nat1, active compounds read low 0.991 | locus YDL074C, strain BRE1, active compounds read low 1.02 | locus YDL101C, strain DUN1, active compounds read low 1.01 | locus YDL134C, strain PPH21, active compounds read low 1.01 | locus YDL185W, strain tfp1, active compounds read low 1.04 | locus YDL192W, strain arf1, active compounds read low 1.03 | locus YDR001C, strain nth1, active compounds read low 0.984 | locus YDR069C, strain doa4, active compounds read low 0.982 | locus YDR101C, strain arx1, active compounds read low 1.01 | locus YDR137W, strain rgp1, active compounds read low 0.982 | locus YDR150W, strain NUM1, active compounds read low 1.02 | locus YDR159W, strain sac3, active compounds read low 0.986 | locus YDR162C, strain NBP2, active compounds read low 1.02 | locus YDR195W, strain ref2 0.938 | locus YDR297W, strain sur2, active compounds read low 0.985 | locus YDR318W, strain mcm21, active compounds read low 1.02 | locus YDR334W, strain swr1, active compounds read low 0.972 | locus YDR335W, strain msn5, active compounds read low 0.986 | locus YDR388W, active compounds read low 1.01 | locus YDR392W, strain spt3, active compounds read low 0.982 | locus YDR502C, strain sam2, active compounds read low 1.01 | locus YEL003W, strain gim4, active compounds read low 0.995 | locus YEL037C, strain rad23, active compounds read low 0.99 | locus YEL061C, strain CIN8 (second series), active compounds read low 0.993 | locus YEL061C, strain CIN8, active compounds read low 1.01 | locus YER015W, strain faa2, active compounds read low 0.985 | locus YER016W, strain bim1, active compounds read low 0.972 | locus YER110C, active compounds read low 1.02 | locus YER111C, strain swi4, active compounds read low 0.992 | locus YER155C, strain BEM2 (second series), active compounds read low 0.992 | locus YER155C, strain BEM2, active compounds read low 1.01 | locus YER167W, strain BCK2, active compounds read low 1.03 | locus YFR010W, strain ubp6, active compounds read low 1.01 | locus YGL078C, strain dbp3, active compounds read low 1.01 | locus YGL086W, strain mad1, active compounds read low 1.02 | locus YGL167C, strain pmr1, active compounds read low 0.993 | locus YGL173C, strain kem1, active compounds read low 0.972 | locus YGL227W, strain vid30, active compounds read low 0.982 | locus YGL240W, strain doc1, active compounds read low 0.988 | locus YGL248W, strain PDE1, active compounds read low 1.02 | locus YGL253W, strain hxk2, active compounds read low 0.985 | locus YGR078C, strain PAC10, active compounds read low 1.01 | locus YGR135W, strain pre9, active compounds read low 1.01 | locus YGR229C, strain SMI1, active compounds read low 1.01 | locus YGR252W, strain gcn5, active compounds read low 1.06 | locus YHR013C, strain ard1, active compounds read low 0.947 | locus YHR027C, strain rpn1, active compounds read low 0.985 | locus YHR030C, strain SLT2, active compounds read low 1.01 and 0.972 | locus YHR079C, strain IRE1 (second series), active compounds read low 1.01 | locus YHR079C, strain IRE1, active compounds read low 0.965 | locus YHR094C, strain hxt1, active compounds read low 1.02 | locus YHR129C, strain ARP1, active compounds read low 1 | locus YHR142W, strain chs7, active compounds read low 0.986 | locus YHR200W, strain rpn10, active compounds read low 1.02 | locus YIL066C, strain RNR3, active compounds read low 1.02 | locus YIL073C, strain SPO22, active compounds read low 1.08 | locus YIL125W, strain kgd1, active compounds read low 1.02 | locus YIR030C, strain dcg1, active compounds read low 1.01 | locus YJL092W, strain hpr5, active compounds read low 0.979 | locus YJL095W, strain BCK1 (second series), active compounds read low 0.997 | locus YJL095W, strain BCK1, active compounds read low 1.01 and 1 | locus YJL115W, strain asf1, active compounds read low 0.956 | locus YJL129C, strain trk1, active compounds read low 0.988 | locus YJL134W, strain LCB3, active compounds read low 1.01 | locus YJL154C, strain vps35, active compounds read low 0.985 | locus YJL164C, strain tpk1, active compounds read low 0.994 | locus YJL166W, strain qcr8, active compounds read low 0.997 | locus YJL168C, strain set2, active compounds read low 1.02 | locus YJL187C, strain SWE1 (second series), active compounds read low 1.01 | locus YJR043C, strain POL32, active compounds read low 1.03 | locus YJR066W, strain TOR1, active compounds read low 0.945
